Source: PubChem BioAssay (Tox21)
Unmarked numbers belong to inactive results. Records with an inconclusive call do not appear. Entries that show only a call come without a potency. The source made the active and inactive calls. Calls follow the shape of the dose curve; as a rule, active = well fitted curve in the direction sought with a large enough effect in the repeat runs; inconclusive = weak or mixed curves; inactive = no such curve, though single readings can be large; an effect the other way counts as inactive or inconclusive.

How the values were obtained:
[1] = Human pregnane X receptor (PXR) small molecule agonists, qHTS cell viability counter screen (AID 1346977); also: nearly all actives have a fitted effect of over 50% in size; also: potency is read from the fitted curve at half-maximal effect
Summary of the method: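 Fluorescence read-out (CellTiter-Fluor) of viability in PXR-Luc HepG2 cells, multiplexed with the luciferase agonist read. Compounds in DMSO added after 5hr plating; 24hr total exposure at 37C, 5% CO2.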

[2] = Caspase-3/7 induction in HepG2 cells by small molecules, qHTS assay (AID 1346978); also: nearly all actives have a fitted effect of over 15% in size
Summary of the method: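 Caspase-3/7 induction was measured by Caspase-Glo 3/7 luminescence (30 min, room temperature) after a 17 hr compound exposure of wild-type HepG2 cells seeded at 2,000 per well and pre-incubated 5 hr.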

[3] = Caspase-3/7 induction in CHO-K1 cells by small molecules, qHTS assay (AID 1346980); also: nearly all actives have a fitted effect of over 15% in size
Summary of the method: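 Luminescent Caspase-Glo 3/7 read (30min, room temperature) quantified apoptosis induction. Cells were wild-type CHO-K1, treated with compound for 17hr at 37 C and 5% CO2.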

[4] = Caspase-3/7 induction in HepG2 cells by small molecules, qHTS cell viability counter screen (AID 1346981); also: series mostly up to about 92 µM; nearly all actives have a fitted effect of over 30% in size
Summary of the method: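 The parent HepG2 line is plated at 2,000 cells per well and rested 5 hr before compound pinning from DMSO stocks. Following a 16-hr treatment at 37 C, a fluorogenic live-cell substrate (CellTiter-Fluor) reports viability after 1 hr.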

[5] = target: Nuclear receptor subfamily 1 group I member 2 (Homo sapiens) (UniProt O75469); assay: Human pregnane X receptor (PXR) small molecule agonists, qHTS assay (AID 1346982); also: nearly all actives have a fitted effect of over 35% in size; also: potency is read from the fitted curve at half-maximal effect
Summary of the method: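 After plating in 5% charcoal-stripped FBS and a 5 hr rest, PXR-Luc HepG2 cells received compounds in DMSO. Following 24 hr at 37 C, ONE-Glo was added and light output read.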

[6] = target: Cytochrome P450 2D6 (Homo sapiens) (UniProt P10635); assay: Cytochrome P450 Family 2 Subfamily D Member 6 (CYP2D6) small molecule antagonists: luciferase reporter qHTS assay (AID 1671196); also: nearly all actives have a fitted effect of over 50% in size; also: potency is read from the fitted curve at half-maximal effect
Summary of the method: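 Quantitative HTS of Tox21 chemicals against CYP2D6 using a luminescent proluciferin substrate. After NADPH addition, 1 h room-temperature reaction; luminescence recorded 20 min post detection reagent.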

[7] = target: Nuclear receptor subfamily 1 group I member 2 (Rattus norvegicus) (UniProt Q9R1A7); assay: Rat pregnane X receptor (rPXR) activation by small molecules, qHTS assay (AID 1346983); conditions: rPXR luciferase reporter cells, One-Glo luminescence, 24 h; max activation: hits give high values; also: nearly all actives have a fitted effect of over 20% in size; also: potency is read from the fitted curve at half-maximal effect
Summary of the method: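 Luminescent readout (One-Glo luciferase, 30 min room temperature) followed 24 hr compound treatment at 37 C of rPXR cells plated 2,000 per well and preincubated 5hr; qHTS format with compounds delivered in DMSO.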

[8] = target: Nuclear receptor subfamily 1 group I member 2 (Homo sapiens) (UniProt O75469); assay: CYP3A4 induction through human pregnane X receptor (PXR) by small molecules, qHTS assay (AID 1346984); also: nearly all actives have a fitted effect of over 40% in size; also: potency is read from the fitted curve at half-maximal effect
Summary of the method: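 Human PXR activation is tracked via CYP3A4 promoter-luciferase in DPX-2 (HepG2) cells. Compounds treat cells for 24hr at 37C, and luminescence is read after One-Glo.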

[9] = target: Nuclear receptor subfamily 1 group I member 2 (Homo sapiens) (UniProt O75469); assay: Human pregnane X receptor (PXR) activation by small molecules, qHTS assay (AID 1346985); also: nearly all actives have a fitted effect of over 40% in size; also: potency is read from the fitted curve at half-maximal effect
Summary of the method: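 DPX-2 cells (HepG2 co-transfected with a PXR response element and a CYP3A4-promoter luciferase construct) were seeded at 2,000 per well, rested 5 hr at 37C, then exposed to DMSO-dissolved compounds for 24 hr. Activation was read as luciferase luminescence.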

Cytochrome P450 2D6 (Homo sapiens), sequence (P10635 whole entry, looked up): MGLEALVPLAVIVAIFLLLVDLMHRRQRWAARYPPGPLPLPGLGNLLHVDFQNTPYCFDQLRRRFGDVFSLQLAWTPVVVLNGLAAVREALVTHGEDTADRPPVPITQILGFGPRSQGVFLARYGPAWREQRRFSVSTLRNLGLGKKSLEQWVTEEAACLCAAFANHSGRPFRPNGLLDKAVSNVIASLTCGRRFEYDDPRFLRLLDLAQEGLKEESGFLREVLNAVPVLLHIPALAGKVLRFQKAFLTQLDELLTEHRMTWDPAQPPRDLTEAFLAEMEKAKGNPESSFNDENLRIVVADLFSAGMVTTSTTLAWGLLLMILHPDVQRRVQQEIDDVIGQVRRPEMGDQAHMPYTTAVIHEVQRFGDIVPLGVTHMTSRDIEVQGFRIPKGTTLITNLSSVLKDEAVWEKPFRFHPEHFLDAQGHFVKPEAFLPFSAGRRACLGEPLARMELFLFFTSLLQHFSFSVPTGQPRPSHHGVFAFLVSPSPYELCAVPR
Nuclear receptor subfamily 1 group I member 2 (Homo sapiens), sequence (O75469 whole entry, looked up): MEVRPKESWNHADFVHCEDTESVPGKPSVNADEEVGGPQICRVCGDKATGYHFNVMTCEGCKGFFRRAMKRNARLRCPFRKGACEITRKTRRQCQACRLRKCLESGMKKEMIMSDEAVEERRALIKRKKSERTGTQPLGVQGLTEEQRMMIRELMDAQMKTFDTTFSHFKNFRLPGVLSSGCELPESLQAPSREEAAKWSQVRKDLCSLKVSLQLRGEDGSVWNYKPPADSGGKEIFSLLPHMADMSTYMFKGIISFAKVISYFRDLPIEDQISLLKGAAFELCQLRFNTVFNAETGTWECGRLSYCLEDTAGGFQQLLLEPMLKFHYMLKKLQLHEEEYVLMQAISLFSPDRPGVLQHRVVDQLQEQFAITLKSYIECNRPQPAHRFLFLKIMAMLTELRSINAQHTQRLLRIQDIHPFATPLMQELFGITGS
Nuclear receptor subfamily 1 group I member 2 (Rattus norvegicus), sequence (Q9R1A7 whole entry, looked up): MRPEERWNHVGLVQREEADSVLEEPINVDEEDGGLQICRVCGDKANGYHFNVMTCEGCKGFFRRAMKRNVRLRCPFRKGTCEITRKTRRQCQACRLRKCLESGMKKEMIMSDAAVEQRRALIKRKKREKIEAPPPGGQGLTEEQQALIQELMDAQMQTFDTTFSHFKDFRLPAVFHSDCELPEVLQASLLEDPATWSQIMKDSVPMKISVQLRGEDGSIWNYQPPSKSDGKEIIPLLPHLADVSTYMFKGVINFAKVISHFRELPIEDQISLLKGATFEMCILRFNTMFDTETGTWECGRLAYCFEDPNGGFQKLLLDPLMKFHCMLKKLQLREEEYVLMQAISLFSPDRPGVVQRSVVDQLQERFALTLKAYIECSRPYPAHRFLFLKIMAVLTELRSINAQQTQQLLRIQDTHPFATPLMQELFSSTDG

Compound: C/C=C\C/C=C/CCCCCCCCOC(C)=O
- Potency [1]: inactive
- Potency [2]: inactive
- Potency [3]: inactive
- Potency [4]: inactive
- Potency [5]: 61.1 µM (active)
- Potency [6]: 39.9 µM (active)

Compound: NC(=O)c1ccncc1
- Potency [1]: inactive
- Potency [2]: inactive
- Potency [3]: inactive
- Potency [4]: inactive
- Potency [5]: inactive
- Potency [6]: inactive

Compound: Nc1ncnc2c1ncn2[C@H]1CC[C@@H](CO)O1
- Potency [1]: inactive
- Potency [2]: inactive
- Potency [3]: inactive
- Potency [4]: inactive
- max activation [7]: 1.66%
- Potency [8]: inactive
- Potency [9]: inactive

Compound: C=Cc1ccc(S(=O)(=O)O)cc1
- Potency [1]: inactive
- Potency [2]: inactive
- Potency [3]: inactive
- Potency [4]: inactive
- Potency [5]: 38.6 µM (active)
- max activation [7]: -2.52%
- Potency [8]: inactive
- Potency [9]: inactive
- Potency [6]: inactive

Compound: CC(C)=CC(=O)C=C(C)C
- Potency [1]: inactive
- Potency [2]: inactive
- Potency [3]: inactive
- Potency [4]: inactive
- Potency [5]: inactive
- Potency [6]: inactive

Compound: C=C1CCC2CC1C2(C)C (configuration not stated)
- Potency [1]: inactive
- Potency [2]: inactive
- Potency [3]: inactive
- Potency [4]: inactive
- Potency [5]: inactive
- Potency [6]: inactive

Compound: CC(C)(C)CC(=O)OCC(=O)[C@@]1(O)CC[C@H]2[C@@H]3CCC4=CC(=O)C=C[C@]4(C)[C@H]3[C@@H](O)C[C@@]21C
- Potency [1]: inactive
- Potency [2]: inactive
- Potency [3]: inactive
- Potency [4]: inactive
- Potency [6]: 38.9 µM (active)

Compound: O=C(OCC(O)CO)c1ccccc1Nc1ccnc2cc(Cl)ccc12 (configuration not stated)
- Potency [1]: 26.6 µM (active)
- Potency [2]: inactive
- Potency [3]: inactive
- Potency [4]: inactive
- max activation [7]: -2.2%
- Potency [8]: inactive
- Potency [9]: inactive
- Potency [6]: 13.8 µM (active)

Compound: CCC=CC#N
- Potency [1]: inactive
- Potency [2]: inactive
- Potency [3]: inactive
- Potency [4]: inactive
- Potency [5]: 47.1 µM (active)
- Potency [6]: inactive

Compound: O=C1c2ccccc2C(=O)C1c1ccc(Br)cc1
- Potency [1]: inactive
- Potency [2]: inactive
- Potency [3]: inactive
- Potency [4]: inactive
- Potency [7]: 11.2 µM (active)
- Potency [8]: 25.1 µM (active)
- Potency [9]: 7.08 µM (active)
- Potency [6]: inactive
